Source: PMC5540273 (PLoS ONE, 2017)

Legend:
Details in all cases: concentration: 1 μM, replicates: in singlicate; n = 1
LKB1 = tested on: T1, LKB1
T1 construct: gene STK11

LOK = tested on: T2, LOK
T2 construct: gene STK10

LRRK2 = tested on: LRRK2
LTK = tested on: LTK
LYN = tested on: LYN
LZK = tested on: T3, LZK
T3 construct: gene MAP3K13

MAK = tested on: MAK
MAP3K15 = tested on: MAP3K15
MAP3K1 = tested on: MAP3K1
MAP3K2 = tested on: MAP3K2
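Also: KINOMEscan kinase panel screen.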

Structure (SMILES) | %Inh (LKB1) | %Inh (LOK) | %Inh (LRRK2) | %Inh (LTK) | %Inh (LYN) | %Inh (LZK) | %Inh (MAK) | %Inh (MAP3K15) | %Inh (MAP3K1) | %Inh (MAP3K2)
Nc1nc(-c2cccnc2)c(-c2ccnc3ccccc23)s1 [GW684083] | 15% | 0% | 0% | 0% | 72% | 14% | 10% | 0% | 6% | 0%
O=C(CCO)NCCn1ccc2ncnc(Nc3ccc(Oc4cccc(C(F)(F)F)c4)c(Cl)c3)c21 | 39% | 72% | 0% | 0% | 8% | 0% | 0% | 0% | 0% | 0%
Cn1cc(-c2ccc3c(c2)CCN3C(=O)Cc2cccc(C(F)(F)F)c2)c2c(N)ncnc21 [GSK2606414] | 0% | 0% | 43% | 15% | 0% | 0% | 0% | 0% | 3% | 9%
Cc1ccc(NC(=O)c2cccc(C#N)c2)cc1-c1ccc(C(=O)Nc2ccncc2)cc1 [GSK1398463] | 0% | 0% | 28% | 0% | 69% | 0% | 36% | 0% | 12% | 0%
COc1ccc(NC(=O)c2ccc(-c3cc(-c4nnc(C)o4)ccc3C)cc2)cc1 [GW595885] | 0% | 0% | 42% | 0% | 32% | 12% | 47% | 0% | 2% | 1%
